The structures appear in SMILES notation. Compounds without any hit were thinned out: in the full panel of roughly 83,000, 20% have a hit.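 Negative percent growth values reflect cell death: -40 means 40% of the cells present at the start died, and -100 means all died.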 Activity calls are given as the source filed them. The calls were made as follows: active = growth percent below 10; inactive = the rest.

This test has as its system HL-60(TB) leukemia. The test can be described thus: NCI-60 one-dose screen, 48 h (100 = growth as untreated, 0 = no growth, -100 = all killed). The settings on record: 10 µM unless noted.
On to `C=C(C)C(=O)O[C@H]1C[C@@]2(C)OC(=CC2=O)/C(C)=C\[C@H]2OC(=O)C(=C)[C@H]12`, for which the growth was -20.9% (active).

In the case of `CC(C)(C)OC(=O)NCc1ccc(CNc2c([N+](=O)[O-])cnc3ccccc23)cc1`, the growth was 49.1% (inactive).

With `Cc1[nH]c(C(=O)Nc2ccccc2OCc2cccc(C(=O)N3CCC[C@@H](N)C3)c2)c(Cl)c1Cl`, the growth was -67.7% (active).

With `CN(C)c1cccc2c(S(=O)(=O)Nc3cccc(-c4csc(NC(=O)CCCCCN5CCN(CCO)CC5)n4)c3)cccc12`, the growth is 74.8% (inactive).

Regarding `O=C(NCCCCCCNC(=O)c1c2c(nc3ccccc13)-c1cccnc1SC2)c1c2c(nc3ccccc13)-c1cccnc1SC2`, the growth is 24% (inactive).

Regarding `O=S(=O)(Nc1ccc(I)c(Cl)c1)c1ccc(-c2cnc(C3CC3)o2)cc1`, the growth is -1.6% (active).
